What was measured:
Assay in all cases: DAPPL (digital affinity profiling via proximity ligation, sequencing); 10 mM Tris-HCl pH 7.5, 50 mM NaCl, 1 mM DTT, 4% glycerol, room temperature, 30 min; GST-TFs on glutathione beads, 16-mer random dsDNA library, 0.1% formaldehyde crosslink after washing; high values mean tight binding
Details in all cases: protein: recombinant; tags: N-terminal GST; dsDNA, one strand shown
FLI1 = target: T1, FLI1 (Homo sapiens, UniProt Q01543 1-452)
T1 sequence: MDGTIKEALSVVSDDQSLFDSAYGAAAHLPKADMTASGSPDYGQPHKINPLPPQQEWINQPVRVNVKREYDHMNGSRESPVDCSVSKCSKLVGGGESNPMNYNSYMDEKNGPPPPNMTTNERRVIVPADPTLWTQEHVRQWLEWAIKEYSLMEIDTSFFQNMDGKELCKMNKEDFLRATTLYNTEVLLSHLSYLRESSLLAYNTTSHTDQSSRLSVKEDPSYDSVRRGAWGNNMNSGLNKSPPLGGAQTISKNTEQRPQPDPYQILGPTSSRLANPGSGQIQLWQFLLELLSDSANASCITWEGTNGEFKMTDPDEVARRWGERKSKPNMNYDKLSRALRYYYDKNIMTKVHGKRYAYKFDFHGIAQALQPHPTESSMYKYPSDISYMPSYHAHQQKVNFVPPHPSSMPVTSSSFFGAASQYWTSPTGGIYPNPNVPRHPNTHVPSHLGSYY
In short: (§1)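 Human transcription factors fused to GST were expressed in yeast, captured on glutathione beads, given DNA barcodes and pooled with a GST-only negative control. Pools were incubated with 200 nmole of a 16-mer random double-stranded DNA library in Tris/NaCl/DTT/glycerol buffer at room temperature for 30 min. They were then washed, crosslinked with 0.1% formaldehyde, proximity-ligated (BsaI/T4 ligase, 1 h, 37 °C), PCR-amplified and sequenced on an Illumina NextSeq500. Binding signal is each 6-mer's read frequency for a factor divided by its frequency for the GST control.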

ELK1 = target: T2, ELK1 (Homo sapiens, UniProt P19419 1-428)
T2 sequence: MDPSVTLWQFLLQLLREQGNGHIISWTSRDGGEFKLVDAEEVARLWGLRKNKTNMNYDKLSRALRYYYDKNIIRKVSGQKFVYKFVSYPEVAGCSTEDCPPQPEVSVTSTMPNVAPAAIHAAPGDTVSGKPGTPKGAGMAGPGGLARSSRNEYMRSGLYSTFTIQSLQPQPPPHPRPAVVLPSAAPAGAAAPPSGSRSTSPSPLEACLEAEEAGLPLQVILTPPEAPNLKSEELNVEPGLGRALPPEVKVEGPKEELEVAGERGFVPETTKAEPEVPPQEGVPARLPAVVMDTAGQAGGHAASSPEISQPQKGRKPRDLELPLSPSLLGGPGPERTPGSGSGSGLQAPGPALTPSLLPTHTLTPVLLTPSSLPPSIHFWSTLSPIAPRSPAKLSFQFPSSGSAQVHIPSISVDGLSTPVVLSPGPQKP
In short: as §1

GABPA = target: T3, GABPA (Homo sapiens, UniProt Q06546 1-454)
T3 sequence: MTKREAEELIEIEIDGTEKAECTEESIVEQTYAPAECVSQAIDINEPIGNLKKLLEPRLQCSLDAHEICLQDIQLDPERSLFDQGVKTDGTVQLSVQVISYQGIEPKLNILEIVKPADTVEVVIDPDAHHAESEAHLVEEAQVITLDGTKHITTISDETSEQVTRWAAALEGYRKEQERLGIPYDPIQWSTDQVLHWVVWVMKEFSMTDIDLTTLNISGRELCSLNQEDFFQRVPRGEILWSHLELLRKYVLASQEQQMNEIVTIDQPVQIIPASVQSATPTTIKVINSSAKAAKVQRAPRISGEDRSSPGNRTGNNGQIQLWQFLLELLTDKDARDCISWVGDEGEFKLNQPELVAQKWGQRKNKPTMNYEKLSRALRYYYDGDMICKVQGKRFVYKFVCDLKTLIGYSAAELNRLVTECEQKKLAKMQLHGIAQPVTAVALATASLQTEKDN
In short: as §1

ERG = target: T4, ERG (Homo sapiens, UniProt P11308 1-479)
T4 sequence: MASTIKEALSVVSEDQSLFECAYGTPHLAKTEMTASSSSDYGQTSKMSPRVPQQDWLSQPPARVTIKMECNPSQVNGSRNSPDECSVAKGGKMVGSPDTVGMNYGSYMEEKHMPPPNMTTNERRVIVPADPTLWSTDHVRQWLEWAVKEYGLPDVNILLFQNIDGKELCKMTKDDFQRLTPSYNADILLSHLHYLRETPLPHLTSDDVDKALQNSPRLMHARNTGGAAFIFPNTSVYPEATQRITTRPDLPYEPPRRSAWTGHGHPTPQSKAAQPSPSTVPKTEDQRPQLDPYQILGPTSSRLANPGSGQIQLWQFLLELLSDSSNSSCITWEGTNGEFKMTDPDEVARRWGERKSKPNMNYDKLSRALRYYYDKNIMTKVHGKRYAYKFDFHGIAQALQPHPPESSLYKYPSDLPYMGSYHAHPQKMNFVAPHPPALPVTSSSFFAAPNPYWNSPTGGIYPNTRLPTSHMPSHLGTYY
In short: as §1

ELF1 = ELF1 (Homo sapiens, UniProt P32519 1-619)
In short: as §1

EHF = target: T5, EHF (Homo sapiens, UniProt Q9NZC4 1-300)
T5 sequence: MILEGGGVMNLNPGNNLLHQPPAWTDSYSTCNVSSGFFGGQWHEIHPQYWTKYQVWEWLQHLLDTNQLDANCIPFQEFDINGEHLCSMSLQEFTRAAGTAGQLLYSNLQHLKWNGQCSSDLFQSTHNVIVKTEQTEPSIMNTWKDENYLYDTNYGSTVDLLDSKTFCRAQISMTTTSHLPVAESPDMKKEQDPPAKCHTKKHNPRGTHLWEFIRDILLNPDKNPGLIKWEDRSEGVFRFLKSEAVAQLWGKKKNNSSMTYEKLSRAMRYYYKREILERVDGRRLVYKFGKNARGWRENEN
In short: as §1

SPI1 = SPI1 (Homo sapiens, UniProt P17947 1-270)
In short: as §1

SPIB = SPIB (Homo sapiens, UniProt Q01892 1-262)
In short: as §1

ELK3 = target: T6, ELK3 (Homo sapiens, UniProt P41970 1-407)
T6 sequence: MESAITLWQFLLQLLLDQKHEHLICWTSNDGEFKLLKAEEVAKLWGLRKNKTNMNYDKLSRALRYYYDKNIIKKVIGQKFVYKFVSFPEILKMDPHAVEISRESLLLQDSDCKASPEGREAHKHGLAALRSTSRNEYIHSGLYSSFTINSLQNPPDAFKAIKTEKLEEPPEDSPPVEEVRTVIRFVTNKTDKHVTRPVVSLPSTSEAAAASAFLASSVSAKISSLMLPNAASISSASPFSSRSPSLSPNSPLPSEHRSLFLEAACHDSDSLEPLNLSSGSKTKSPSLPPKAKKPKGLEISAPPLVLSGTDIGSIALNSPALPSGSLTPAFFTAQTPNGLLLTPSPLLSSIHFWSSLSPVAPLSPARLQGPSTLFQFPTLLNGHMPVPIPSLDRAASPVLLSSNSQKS
In short: as §1

SPIB, sequence (Q01892 whole entry): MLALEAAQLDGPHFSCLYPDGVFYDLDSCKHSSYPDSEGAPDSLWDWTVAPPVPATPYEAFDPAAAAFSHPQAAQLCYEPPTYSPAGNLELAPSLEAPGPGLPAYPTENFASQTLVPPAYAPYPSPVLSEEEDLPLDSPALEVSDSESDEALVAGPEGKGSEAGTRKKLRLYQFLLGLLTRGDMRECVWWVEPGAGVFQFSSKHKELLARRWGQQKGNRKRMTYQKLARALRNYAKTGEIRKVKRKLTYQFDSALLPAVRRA
ELF1, sequence (P32519 whole entry): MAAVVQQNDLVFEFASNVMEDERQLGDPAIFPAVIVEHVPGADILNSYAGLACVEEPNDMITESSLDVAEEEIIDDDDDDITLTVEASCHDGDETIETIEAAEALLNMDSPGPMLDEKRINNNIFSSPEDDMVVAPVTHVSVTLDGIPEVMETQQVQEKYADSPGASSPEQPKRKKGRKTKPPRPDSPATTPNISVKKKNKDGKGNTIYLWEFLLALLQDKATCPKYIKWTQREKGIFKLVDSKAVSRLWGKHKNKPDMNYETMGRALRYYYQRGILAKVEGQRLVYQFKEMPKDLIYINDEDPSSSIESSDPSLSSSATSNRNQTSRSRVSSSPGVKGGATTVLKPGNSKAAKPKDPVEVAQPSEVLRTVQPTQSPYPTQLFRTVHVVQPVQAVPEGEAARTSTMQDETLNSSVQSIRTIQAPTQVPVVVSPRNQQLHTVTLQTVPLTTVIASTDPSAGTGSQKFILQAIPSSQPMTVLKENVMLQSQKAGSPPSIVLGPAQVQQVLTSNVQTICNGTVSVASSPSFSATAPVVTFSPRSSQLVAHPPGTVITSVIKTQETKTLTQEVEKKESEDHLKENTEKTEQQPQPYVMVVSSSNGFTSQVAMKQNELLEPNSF

Sequence	binding signal (FLI1)	binding signal (ELK1)	binding signal (GABPA)	binding signal (ERG)	binding signal (ELF1)	binding signal (EHF)	binding signal (SPI1)	binding signal (SPIB)	binding signal (ELK3)
TCGCCG	1.14 fold enrichment (6-mer frequency, TF over GST control)	1.24 fold enrichment (6-mer frequency, TF over GST control)	1.27 fold enrichment (6-mer frequency, TF over GST control)	1.24 fold enrichment (6-mer frequency, TF over GST control)	1.23 fold enrichment (6-mer frequency, TF over GST control)	1.34 fold enrichment (6-mer frequency, TF over GST control)	1.14 fold enrichment (6-mer frequency, TF over GST control)	1.16 fold enrichment (6-mer frequency, TF over GST control)	1.16 fold enrichment (6-mer frequency, TF over GST control)
CTTACC	1.21 fold enrichment (6-mer frequency, TF over GST control)	1.22 fold enrichment (6-mer frequency, TF over GST control)	1.26 fold enrichment (6-mer frequency, TF over GST control)	1.24 fold enrichment (6-mer frequency, TF over GST control)	1.24 fold enrichment (6-mer frequency, TF over GST control)	1.17 fold enrichment (6-mer frequency, TF over GST control)	1.34 fold enrichment (6-mer frequency, TF over GST control)	1.32 fold enrichment (6-mer frequency, TF over GST control)	1.26 fold enrichment (6-mer frequency, TF over GST control)
CCGCAC	1.45 fold enrichment (6-mer frequency, TF over GST control)	1.45 fold enrichment (6-mer frequency, TF over GST control)	1.5 fold enrichment (6-mer frequency, TF over GST control)	1.42 fold enrichment (6-mer frequency, TF over GST control)	1.55 fold enrichment (6-mer frequency, TF over GST control)	1.5 fold enrichment (6-mer frequency, TF over GST control)	1.52 fold enrichment (6-mer frequency, TF over GST control)	1.41 fold enrichment (6-mer frequency, TF over GST control)	1.52 fold enrichment (6-mer frequency, TF over GST control)
CTTCTA	1.39 fold enrichment (6-mer frequency, TF over GST control)	1.41 fold enrichment (6-mer frequency, TF over GST control)	1.44 fold enrichment (6-mer frequency, TF over GST control)	1.32 fold enrichment (6-mer frequency, TF over GST control)	1.52 fold enrichment (6-mer frequency, TF over GST control)	1.54 fold enrichment (6-mer frequency, TF over GST control)	1.41 fold enrichment (6-mer frequency, TF over GST control)	1.48 fold enrichment (6-mer frequency, TF over GST control)	1.34 fold enrichment (6-mer frequency, TF over GST control)
ACTTAG	1.04 fold enrichment (6-mer frequency, TF over GST control)	1.06 fold enrichment (6-mer frequency, TF over GST control)	1.11 fold enrichment (6-mer frequency, TF over GST control)	1.09 fold enrichment (6-mer frequency, TF over GST control)	1.05 fold enrichment (6-mer frequency, TF over GST control)	1.11 fold enrichment (6-mer frequency, TF over GST control)	1.05 fold enrichment (6-mer frequency, TF over GST control)	1.11 fold enrichment (6-mer frequency, TF over GST control)	1.17 fold enrichment (6-mer frequency, TF over GST control)
TGCCAC	1.21 fold enrichment (6-mer frequency, TF over GST control)	1.2 fold enrichment (6-mer frequency, TF over GST control)	1.14 fold enrichment (6-mer frequency, TF over GST control)	1.26 fold enrichment (6-mer frequency, TF over GST control)	1.18 fold enrichment (6-mer frequency, TF over GST control)	1.23 fold enrichment (6-mer frequency, TF over GST control)	1.21 fold enrichment (6-mer frequency, TF over GST control)	1.13 fold enrichment (6-mer frequency, TF over GST control)	1.23 fold enrichment (6-mer frequency, TF over GST control)
GGTTCC	1.52 fold enrichment (6-mer frequency, TF over GST control)	1.64 fold enrichment (6-mer frequency, TF over GST control)	1.37 fold enrichment (6-mer frequency, TF over GST control)	1.54 fold enrichment (6-mer frequency, TF over GST control)	1.53 fold enrichment (6-mer frequency, TF over GST control)	1.59 fold enrichment (6-mer frequency, TF over GST control)	1.75 fold enrichment (6-mer frequency, TF over GST control)	1.59 fold enrichment (6-mer frequency, TF over GST control)	1.52 fold enrichment (6-mer frequency, TF over GST control)

Source: PMC7862700, “An all-to-all approach to the identification of sequence-specific readers for epigenetic DNA modifications on cytosine”
